# Key:
# [1] = target: Platelet-derived growth factor receptor alpha (Homo sapiens) (UniProt P16234); conditions: at 1 µM
# [2] = target: Platelet-derived growth factor receptor alpha (Homo sapiens) (UniProt P16234); conditions: at 10 µM
# [3] = target: Platelet-derived growth factor receptor beta (Homo sapiens) (UniProt P09619); conditions: at 1 µM
# [4] = target: Platelet-derived growth factor receptor beta (Homo sapiens) (UniProt P09619); conditions: at 10 µM
# [5] = target: T1, 3-phosphoinositide-dependent protein kinase 1 (Homo sapiens) (UniProt O15530); conditions: at 1 µM
# T1 sequence (whole entry): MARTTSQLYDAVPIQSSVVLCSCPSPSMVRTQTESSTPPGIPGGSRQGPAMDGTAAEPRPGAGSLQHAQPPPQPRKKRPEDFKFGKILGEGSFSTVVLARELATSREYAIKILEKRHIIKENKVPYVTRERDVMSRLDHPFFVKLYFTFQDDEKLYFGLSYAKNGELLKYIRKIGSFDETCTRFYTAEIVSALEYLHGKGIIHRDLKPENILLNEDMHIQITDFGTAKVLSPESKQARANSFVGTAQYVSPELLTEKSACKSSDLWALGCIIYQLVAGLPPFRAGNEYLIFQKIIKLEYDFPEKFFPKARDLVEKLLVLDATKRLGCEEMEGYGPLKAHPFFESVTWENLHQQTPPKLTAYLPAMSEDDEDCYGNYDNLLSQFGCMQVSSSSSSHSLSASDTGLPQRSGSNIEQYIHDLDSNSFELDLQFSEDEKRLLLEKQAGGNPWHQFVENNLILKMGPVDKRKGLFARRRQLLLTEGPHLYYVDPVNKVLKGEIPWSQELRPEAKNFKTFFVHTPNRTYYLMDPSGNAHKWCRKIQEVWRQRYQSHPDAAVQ
# [6] = target: T1, 3-phosphoinositide-dependent protein kinase 1 (Homo sapiens); conditions: at 10 µM
# [7] = target: cAMP-dependent protein kinase catalytic subunit alpha (Homo sapiens) (UniProt P17612); conditions: at 1 µM
# [8] = target: cAMP-dependent protein kinase catalytic subunit alpha (Homo sapiens) (UniProt P17612); conditions: at 10 µM
# [9] = target: RAC-gamma serine/threonine-protein kinase (Homo sapiens) (UniProt Q9Y243); conditions: at 1 µM
# Sequence of RAC-gamma serine/threonine-protein kinase (Homo sapiens) (Q9Y243 whole entry): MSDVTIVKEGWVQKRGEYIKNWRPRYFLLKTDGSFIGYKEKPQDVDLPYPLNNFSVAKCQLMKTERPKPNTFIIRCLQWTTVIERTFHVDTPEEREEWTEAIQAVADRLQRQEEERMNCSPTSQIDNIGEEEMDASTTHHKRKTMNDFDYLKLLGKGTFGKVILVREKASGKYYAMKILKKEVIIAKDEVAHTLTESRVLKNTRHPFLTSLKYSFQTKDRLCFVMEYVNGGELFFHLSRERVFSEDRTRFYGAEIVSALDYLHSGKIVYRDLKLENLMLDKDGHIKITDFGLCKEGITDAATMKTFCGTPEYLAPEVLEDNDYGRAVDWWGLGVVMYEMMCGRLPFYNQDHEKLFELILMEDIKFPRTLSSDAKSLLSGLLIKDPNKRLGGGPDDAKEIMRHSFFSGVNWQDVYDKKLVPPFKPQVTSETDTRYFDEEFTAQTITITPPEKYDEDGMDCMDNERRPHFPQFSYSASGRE
# [10] = target: RAC-gamma serine/threonine-protein kinase (Homo sapiens) (UniProt Q9Y243); conditions: at 10 µM
# Sequence of Platelet-derived growth factor receptor beta (Homo sapiens) (P09619 whole entry): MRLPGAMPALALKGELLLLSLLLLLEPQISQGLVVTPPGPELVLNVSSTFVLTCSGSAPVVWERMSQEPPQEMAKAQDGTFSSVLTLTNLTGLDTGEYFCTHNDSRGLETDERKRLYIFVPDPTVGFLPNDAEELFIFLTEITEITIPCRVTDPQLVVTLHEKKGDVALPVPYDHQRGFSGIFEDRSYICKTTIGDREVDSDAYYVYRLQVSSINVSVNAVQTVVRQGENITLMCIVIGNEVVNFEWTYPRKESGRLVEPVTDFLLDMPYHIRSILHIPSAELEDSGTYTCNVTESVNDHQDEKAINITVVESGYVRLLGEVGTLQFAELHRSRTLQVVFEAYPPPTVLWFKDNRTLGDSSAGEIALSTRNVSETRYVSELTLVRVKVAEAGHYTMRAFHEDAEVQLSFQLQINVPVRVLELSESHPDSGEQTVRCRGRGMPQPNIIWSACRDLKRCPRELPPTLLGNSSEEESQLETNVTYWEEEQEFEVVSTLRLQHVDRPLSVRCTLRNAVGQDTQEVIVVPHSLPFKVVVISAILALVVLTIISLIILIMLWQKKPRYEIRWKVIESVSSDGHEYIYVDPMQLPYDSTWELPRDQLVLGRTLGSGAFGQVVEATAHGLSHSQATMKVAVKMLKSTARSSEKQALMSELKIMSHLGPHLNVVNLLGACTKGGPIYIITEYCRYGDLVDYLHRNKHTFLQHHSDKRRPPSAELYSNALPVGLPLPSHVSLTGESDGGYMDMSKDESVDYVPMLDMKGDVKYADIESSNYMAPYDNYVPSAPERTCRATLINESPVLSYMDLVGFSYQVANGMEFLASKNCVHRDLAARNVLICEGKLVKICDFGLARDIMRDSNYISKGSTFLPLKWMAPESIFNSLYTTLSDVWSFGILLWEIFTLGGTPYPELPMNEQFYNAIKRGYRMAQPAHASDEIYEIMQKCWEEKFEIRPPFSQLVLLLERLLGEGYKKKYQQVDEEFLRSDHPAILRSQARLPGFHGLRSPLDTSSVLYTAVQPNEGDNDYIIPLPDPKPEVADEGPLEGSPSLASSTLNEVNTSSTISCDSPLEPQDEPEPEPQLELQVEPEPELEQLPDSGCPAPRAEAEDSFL
# Sequence of Platelet-derived growth factor receptor alpha (Homo sapiens) (P16234 whole entry): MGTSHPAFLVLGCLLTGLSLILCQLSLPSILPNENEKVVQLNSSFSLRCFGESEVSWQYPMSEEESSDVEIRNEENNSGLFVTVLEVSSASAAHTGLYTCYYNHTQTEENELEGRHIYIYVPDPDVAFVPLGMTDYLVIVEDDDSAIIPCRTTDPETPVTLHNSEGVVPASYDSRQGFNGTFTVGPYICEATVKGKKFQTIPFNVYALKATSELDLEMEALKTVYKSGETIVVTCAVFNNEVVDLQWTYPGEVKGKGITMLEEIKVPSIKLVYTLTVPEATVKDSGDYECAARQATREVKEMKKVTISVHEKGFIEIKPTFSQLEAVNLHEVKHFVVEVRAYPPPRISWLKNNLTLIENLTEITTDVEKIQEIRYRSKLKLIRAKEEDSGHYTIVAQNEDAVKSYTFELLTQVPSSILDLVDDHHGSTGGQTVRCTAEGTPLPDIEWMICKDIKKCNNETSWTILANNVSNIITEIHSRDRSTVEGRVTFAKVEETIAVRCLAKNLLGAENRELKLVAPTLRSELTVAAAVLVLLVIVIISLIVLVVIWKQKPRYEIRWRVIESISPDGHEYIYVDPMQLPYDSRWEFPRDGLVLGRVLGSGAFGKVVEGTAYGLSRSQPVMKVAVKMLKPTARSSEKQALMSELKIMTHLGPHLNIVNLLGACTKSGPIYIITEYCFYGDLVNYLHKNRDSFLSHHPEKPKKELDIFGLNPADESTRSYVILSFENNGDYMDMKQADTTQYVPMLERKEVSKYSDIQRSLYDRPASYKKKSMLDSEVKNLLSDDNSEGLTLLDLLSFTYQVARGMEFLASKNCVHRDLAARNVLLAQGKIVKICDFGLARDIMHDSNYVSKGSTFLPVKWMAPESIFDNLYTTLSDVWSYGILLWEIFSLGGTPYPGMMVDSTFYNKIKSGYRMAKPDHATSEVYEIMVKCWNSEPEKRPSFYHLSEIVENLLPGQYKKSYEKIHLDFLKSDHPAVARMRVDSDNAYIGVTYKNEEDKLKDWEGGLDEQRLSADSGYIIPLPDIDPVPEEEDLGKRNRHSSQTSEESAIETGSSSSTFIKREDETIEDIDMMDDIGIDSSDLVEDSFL
structure (smiles),measurement,setting,value
Nc1cccc(-c2cc3c(Oc4cccc(O)c4)ncnc3[nH]2)c1,residual activity,[1],48%
same,residual activity,[2],10%
same,residual activity,[3],48%
same,residual activity,[4],8%
same,residual activity,[5],92%
same,residual activity,[6],40%
same,residual activity,[7],94%
same,residual activity,[8],85%
Nc1ccc2ncnc(NCCc3ccc(Oc4ccccc4)cc3)c2c1,residual activity,[1],87%
same,residual activity,[2],43%
same,residual activity,[3],97%
same,residual activity,[4],95%
same,residual activity,[5],104%
same,residual activity,[6],109%
same,residual activity,[7],103%
same,residual activity,[8],124%
same,residual activity,[9],99%
same,residual activity,[10],76%
CC#CC(=O)Nc1cc2c(Nc3ccc(F)c(Cl)c3)ncnc2cn1,residual activity,[1],113%
same,residual activity,[2],42%
same,residual activity,[3],105%
same,residual activity,[4],86%
same,residual activity,[5],102%
same,residual activity,[6],100%
same,residual activity,[7],99%
same,residual activity,[8],77%
same,residual activity,[9],93%
same,residual activity,[10],91%
c1ccc(-c2n[nH]c3c2oc2ccccc23)cc1,residual activity,[1],33%
same,residual activity,[2],5%
same,residual activity,[7],70%
same,residual activity,[9],90%
Cc1cccc(-c2[nH]c(C(C)(C)C)nc2-c2ccc3c(c2)OCO3)n1,residual activity,[7],87%
same,residual activity,[8],91%
CC(C)n1cnc2c(NCc3ccccc3)nc(NCCCO)nc21,residual activity,[1],105%
same,residual activity,[2],107%
same,residual activity,[3],98%
same,residual activity,[4],94%
same,residual activity,[5],107%
same,residual activity,[6],104%
same,residual activity,[7],98%
same,residual activity,[8],99%
same,residual activity,[9],104%
same,residual activity,[10],90%
O=C(O)c1ccc2c3c1cccc3c(=O)n1c3ccccc3nc21,residual activity,[1],113%
same,residual activity,[2],114%
same,residual activity,[4],108%
same,residual activity,[5],108%
same,residual activity,[6],82%
same,residual activity,[7],73%
same,residual activity,[8],89%
same,residual activity,[9],102%
same,residual activity,[10],82%
Oc1ccc(-c2nc(-c3ccc(F)cc3)c(-c3ccncc3)[nH]2)cc1,residual activity,[1],117%
same,residual activity,[2],105%
same,residual activity,[3],111%
same,residual activity,[4],97%
same,residual activity,[5],108%
same,residual activity,[6],94%
same,residual activity,[9],107%
same,residual activity,[10],77%
N#CC(C#N)=C(N)/C(C#N)=C/c1ccc(O)cc1,residual activity,[1],119%
same,residual activity,[3],99%
same,residual activity,[7],82%
same,residual activity,[8],63%
CCOc1cc2ncnc(Nc3cccc(Br)c3)c2cc1OCC,residual activity,[2],90%
same,residual activity,[3],89%
same,residual activity,[4],91%
same,residual activity,[5],104%
same,residual activity,[6],86%
same,residual activity,[7],73%
same,residual activity,[8],86%
same,residual activity,[9],100%
same,residual activity,[10],100%
O=C1NC(=O)/C(=C/c2ccc3c(c2)OC(F)(F)O3)S1,residual activity,[1],127%
same,residual activity,[2],113%
same,residual activity,[3],108%
same,residual activity,[4],116%
same,residual activity,[5],108%
same,residual activity,[6],106%
same,residual activity,[7],102%
same,residual activity,[8],74%
same,residual activity,[9],97%
same,residual activity,[10],83%
COc1ccc(S(=O)(=O)N(CCO)c2ccccc2CN(C)C/C=C/c2ccc(Cl)cc2)cc1,residual activity,[1],109%
same,residual activity,[2],95%
same,residual activity,[3],109%
same,residual activity,[4],104%
same,residual activity,[5],119%
same,residual activity,[6],114%
same,residual activity,[7],105%
same,residual activity,[9],104%
same,residual activity,[10],56%
CO[C@@H]1[C@H](N(C)C(=O)c2ccccc2)C[C@H]2O[C@]1(C)n1c3ccccc3c3c4c(c5c6ccccc6n2c5c31)C(=O)NC4,residual activity,[1],54%
same,residual activity,[2],32%
same,residual activity,[3],46%
same,residual activity,[4],25%
same,residual activity,[5],2%
same,residual activity,[6],1%
same,residual activity,[8],10%
same,residual activity,[9],22%
same,residual activity,[10],14%
O=c1cc(-c2cccc3c2Sc2ccccc2S3)oc(N2CCOCC2)c1,residual activity,[1],106%
same,residual activity,[3],111%
same,residual activity,[4],92%
same,residual activity,[5],99%
same,residual activity,[6],107%
same,residual activity,[7],102%
same,residual activity,[8],104%
same,residual activity,[9],106%
same,residual activity,[10],84%
Cc1cncc2cccc(S(=O)(=O)N3CCCN(C(=O)CN)C[C@H]3C)c12,residual activity,[3],100%
same,residual activity,[4],96%
same,residual activity,[7],69%
same,residual activity,[8],59%
same,residual activity,[9],100%
same,residual activity,[10],84%
Cn1nc2c3c(cccc31)C(=O)c1ccccc1-2,residual activity,[3],91%
same,residual activity,[4],88%
same,residual activity,[5],95%
same,residual activity,[6],74%
same,residual activity,[7],87%
same,residual activity,[8],90%
same,residual activity,[9],95%
same,residual activity,[10],91%
O=C1Nc2ccccc2/C1=C1/Nc2ccccc2/C1=N\OCCC(O)CO (centres undefined),residual activity,[1],79%
same,residual activity,[2],28%
same,residual activity,[3],79%
same,residual activity,[4],24%
same,residual activity,[5],29%
same,residual activity,[6],6%
same,residual activity,[8],38%
same,residual activity,[9],80%
same,residual activity,[10],36%
COc1cc2ncnc(Nc3ccc(Oc4ccccc4)cc3)c2cc1OC,residual activity,[1],79%
same,residual activity,[2],42%
same,residual activity,[3],102%
same,residual activity,[4],83%
same,residual activity,[5],109%
same,residual activity,[6],120%
same,residual activity,[7],92%
same,residual activity,[8],134%
same,residual activity,[9],92%
same,residual activity,[10],106%
O=C1NC(=O)c2cc(Nc3ccc(F)cc3)c(Nc3ccc(F)cc3)cc21,residual activity,[1],115%
same,residual activity,[2],107%
same,residual activity,[3],109%
same,residual activity,[4],95%
same,residual activity,[5],106%
same,residual activity,[6],110%
same,residual activity,[7],100%
same,residual activity,[8],82%
same,residual activity,[9],98%
same,residual activity,[10],65%

# Source: ChEMBL document CHEMBL2218924, “A broad activity screen in support of a chemogenomic map for kinase signalling research and drug discovery” (Biochem J, 2013)
